# Compound activity (PubChem)
# Hits are enriched below; roughly 3.5% of the tested compounds scored in any of these assays.
# Mtb betalactam: beta-lactam sensitization of Mtb H37Rv; inhibition, % at 25 µM; M. tuberculosis H37Rv growth with meropenem, percent inhibition; 330,000 tested, 0.27% active; call rule not given here;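 further: growth measured after seven days incubation then overnight dye step; 0% = bacteria only wells and 100% = bacteria with antibiotic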
# Mtb UGM inh: inhibitors of M. tuberculosis UDP-galactopyranose mutase. inhibition, % at 10 µM. P9WIQ1. purified UGM, fluorescence polarization probe displacement. 320,000 tested, 0.06% active; in the data active means inhibition above about 10%, passing the limit was not always enough
# FBA Mtb inh: inhibitors of M. tuberculosis fructose-bisphosphate aldolase | 360,000 tested, 2.3% active | inhibition, % at 1 µM | P9WQA3 | purified M. tuberculosis FBA, fluorescence read-out; in the data active means inhibition above about 27%;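 further: 0% = vehicle and 100% = reference inhibitor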
# GDH-TPI inh: inhibits GDH-TPI coupling enzymes, artifact for Mtb FBA screen. inhibition, % at 4.8 µM. 360,000 tested, 1.2% active. GDH-TPI coupled enzyme counterscreen, NADH absorbance; in the data active means inhibition above about 30%;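 further: 0% = DMSO wells and 100% = wells lacking the enzyme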
# Rv3671c inh: inhibitors of M. tuberculosis serine protease Rv3671c. P9WHR9. inhibition, % at 5.96 µM. 320,000 tested, 0.048% active; in the data active means inhibition above about 38%;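 further: extracellular domain of Rv3671c used as enzyme; 0% = enzyme with DMSO and 100% = no enzyme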
# Target sequence (P9WHR9 whole entry, looked up, the tested form may be a part): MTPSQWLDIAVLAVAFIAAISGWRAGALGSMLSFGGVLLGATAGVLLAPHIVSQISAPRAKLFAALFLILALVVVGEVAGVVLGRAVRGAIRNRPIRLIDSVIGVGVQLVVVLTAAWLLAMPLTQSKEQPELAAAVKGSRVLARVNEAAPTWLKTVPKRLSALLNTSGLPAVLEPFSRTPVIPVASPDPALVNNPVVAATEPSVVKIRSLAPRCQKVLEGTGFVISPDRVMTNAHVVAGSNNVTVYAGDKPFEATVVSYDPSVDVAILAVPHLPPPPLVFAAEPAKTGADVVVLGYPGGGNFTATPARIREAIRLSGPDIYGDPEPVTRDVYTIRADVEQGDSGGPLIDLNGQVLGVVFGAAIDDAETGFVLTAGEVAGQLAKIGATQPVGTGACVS
# Active calls of the source: *; ? = inconclusive; · = not tested or not shown; + = active, no number.
SMILES,Mtb betalactam,Mtb UGM inh,FBA Mtb inh,GDH-TPI inh,Rv3671c inh
COc1ccc(/C=C2\N=C(SC)NC2=O)cc1,-15,1,0,14,-17
C=CCc1c(C)nc(SC)nc1Nc1ccc(C(=O)O)cc1,?,-1,1,10,3
C=C(C)Cn1c2ccc(NC(=O)CCc3cccnc3)cc2c(=O)n1C,·,·,+,13,·
Nc1ccc(C(=O)N/N=C/c2cn(Cc3ccc(F)cc3)c3ccccc23)cc1,8,-5,2,33*,·
Cc1c(C(=O)NC2CCS(=O)(=O)C2)oc2ccccc12 (stereo not drawn),-6,0,3,-6,-6
CCOC(=O)COc1c(OC)cc(Cl)cc1C1Nc2ccccc2C(=O)N1c1cccc(C)c1 (stereo not drawn),-1,-1,17,1,-8
CC(=O)c1ccc(Nc2nc(C)cc(C)n2)cc1,5,1,0,33*,-5
CN(CCOc1ccccc1)C(=O)c1ccc(N2CCCC2)c([N+](=O)[O-])c1,-3,1,-4,5,12
COc1cccc(-c2nnc(NC(=O)c3ccco3)s2)c1,-2,4,7,41*,2
O=C(NNC(=O)c1cc2cc3ccccc3nc2s1)c1cccc(Cl)c1,-1,0,3,9,-17
CN(CC(=O)Nc1ccc(F)c(F)c1F)C(=O)c1ccc(-n2cncn2)cc1,3,-1,2,4,-4
COc1ccc(C(=O)NCC2CCCO2)cc1 (stereo not drawn),-7,3,3,4,-9
COc1ccccc1/C=C/C=N/NC(=O)c1ccncc1,99,1,-6,44*,-7
COc1ccccc1CCC(=O)Nc1ccc2c(c1)c(=O)n(C)n2C,·,·,189*,8,·
Cc1ccc(OCCn2c(C)c(/C=N/n3cnnc3)c3ccccc32)cc1,2,-2,2,31*,0
O=C(CNC(=O)OCc1ccccc1)Oc1ccc2ccc(=O)oc2c1,5,1,+,13,0
Cc1ccccc1NC(=O)COC(=O)COc1ccc2ccc(=O)oc2c1,·,·,26,9,·
CC1CCC2(CC1)NC(=O)N(CC(=O)Nc1cccc(S(=O)(=O)N(C)c3ccccc3)c1)C2=O (stereo not drawn),·,·,1,4,·
COc1c(N)c2ccccc2[nH]c1=O,-16,1,6,4,-4
COc1ccc(/C=N/N=C2\SCC(=O)N2c2c(C)n(C)n(-c3ccccc3)c2=O)cc1OC,0,0,-2,41*,0
COc1cccc(/C=N/NC(=O)c2ccc(=O)[nH]n2)c1O,1,0,3,31*,-6
CCOc1cc(C(=O)N2CCN(c3ccccc3)CC2)cc(OCC)c1OCC,95,-1,2,-2,-2
NS(=O)(=O)c1ccc(N2N=C(c3ccccc3)CC2c2ccccc2Br)cc1 (stereo not drawn),·,·,+,21,·
CSc1nc2nc(-c3ccccc3)cc(C(F)(F)F)n2n1,-6,1,37*,12,5
O=C(CNC1CCN(Cc2ccccc2)CC1)Nc1ccc(S(=O)(=O)N2CCCCC2)cc1,-4,8,0,8,13
SMILES,Mtb betalactam,Mtb UGM inh,FBA Mtb inh,GDH-TPI inh,Rv3671c inh
O=C(NCCN1C(=O)S/C(=C/c2cccnc2)C1=O)c1cccs1,-3,2,0,32*,-3
CCC(=O)Nc1cc(-c2nn(C)c(=O)c3ccccc23)ccc1N1CCOCC1,-4,-3,-3,4,1
Cc1cc(N(CCCl)CCCl)ccc1C=NNC(=O)c1cccnc1,·,·,3,51*,·
COc1cccc(Oc2c(C)oc3c(CN4CCOCC4)c(O)ccc3c2=O)c1,·,·,142*,23,·
Cc1cc(=O)oc2cc(NC(=O)CC3(CC(=O)O)CCCC3)ccc12,-9,1,+,20,5
CCOc1ccc(/C=N/Nc2cc(N3CCOCC3)nc(C)n2)c(O)c1,85,1,5,34*,11
COc1cccc(C(=O)COc2ccc3c(C)c(Cc4ccccc4)c(=O)oc3c2)c1,-1,-1,7,6,-26
O=C1NC(c2ccc(Cl)cc2)Nc2ccccc21 (stereo not drawn),2,-2,8,-4,5
COc1ccc(CCn2c(N)c(C#N)c3nc4ccccc4nc32)cc1OC,-1,0,16,10,-66
O=C1c2ccc3c4c(ccc(c24)C(=O)N1c1cccc(O)c1)C(=O)N(c1cccc(O)c1)C3=O,8,0,3,35*,-7
COc1cc(/C=N/NC(=O)c2ccccc2NS(=O)(=O)c2cccs2)ccc1O,·,·,8,36*,·
COc1cc(OC)c(C(=O)C=Cc2ccc(OC)c(OC)c2)c(OC)c1,·,·,0,35*,·
COCC(C)OC(=O)c1c(N)n(Cc2ccco2)c2nc3ccccc3nc12 (stereo not drawn),0,1,130*,12,1
O=C(/C(=C/c1ccc(Cl)cc1)c1nc2ccccc2[nH]1)c1cccs1,?,2,-1,32*,-55
COc1ccc(C(=O)C=Cc2ccc3c(c2)OCO3)cc1OC,·,·,0,17,·
O=C(Nc1ccc(N2CCOCC2)cc1)C1CCN(S(=O)(=O)c2cccc(C(F)(F)F)c2)CC1,·,·,1,15,·
Brc1cc2c(cc1/C=N/Nc1nc(N3CCCC3)nc(N3CCOCC3)n1)OCO2,6,-2,-4,32*,5
O=C(NCc1ccc(Cl)cc1)c1ccccc1CCc1ccccc1,61,4,4,6,-13
C(=N\n1cnnc1)/c1cn(Cc2ccccc2)c2ccccc12,7,0,-2,31*,-16
Cc1c(O)ccc2c(=O)c(-c3nncn3-c3ccccc3)coc12,0,2,2,7,0
COCCn1c(=O)[nH]c(=O)c2c(C(F)(F)F)cc(-c3cccs3)nc21,2,-2,+,14,-2
COc1cccc(Cn2c3ccc(NC(=O)CCc4ccc(F)cc4)cc3c(=O)n2C)c1,·,·,151*,4,·
COc1cccc(-c2c(C(=O)N/N=C/c3ccc(C)o3)nnn2-c2nonc2N)c1,16,1,-1,47*,-2
Cn1c(=O)c2cc(NC(=O)Nc3cccnc3)ccc2n1Cc1cccc(C(F)(F)F)c1,·,·,114*,5,·
CC(C)(C)OC(=O)NCCC(=O)Oc1ccc2ccc(=O)oc2c1,5,0,+,10,4
COCCCNC(=O)/C(C#N)=C/c1c(N2CCN(C)CC2)nc2ccccn2c1=O,-8,-2,140*,2,-8
NS(=O)(=O)c1ccc(CCNC(=O)Cc2ccc(Cl)cc2)cc1,-1,0,3,6,-2
COC(=O)C1=CN(C2CC2)C=C(C(=O)OC)C1c1ccccc1OC,-1,4,157*,8,-2
CN(C)c1ccc(/C=C(/NC(=O)c2ccccc2)C(=O)NCCCn2ccnc2)cc1,62,-3,-4,33*,-13
OCCSc1nc(N2CCOCC2)nc(N2CCOCC2)n1,1,-3,4,5,-4
